We go through 40 sequences from the supplement of paper PMC10338343.

± gives the standard deviation.

In the assay the test system is EfPiwi piRISC loaded with L1MC piRNA (26 nt). Kind of assay: pre-steady-state target cleavage rate (min^-1); auxiliary factor: 500 nM Ephydatia muelleri Gtsf1; guide: L1MC piRNA 5'p-UAACUAAAUACUAUGCAAGCUGUAGG; MIWI and MILI are mouse PIWI proteins and EfPiwi is from a freshwater sponge; tags in brackets are library labels; higher = faster piRNA-guided slicing of the target. How it is done:
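Cleave-'n-Seq: a library of target RNAs (target site in constant flanks) at […] was incubated with 1 nM active freshwater sponge Ephydatia fluviatilis Piwi piRISC (synthetic 5'-monophosphorylated piRNA guide) with or without 500 nM EmGtsf1 at 33 °C for 1 min to 16 h. Uncleaved targets were sequenced and the pooled three trials fitted to a burst-and-steady-state model to give the pre-steady-state cleavage rate (min^-1). Sequence is the target site only. Fits with R² ≤ 0 are excluded.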
Consider UCCUCCUACAGCUUGCAUGGUAUUUAGUUA, for which the “pre-steady-state target cleavage rate” value was 0.0681 ± 0.02.

For UCCUGGAUCAGCUUGCAUUGUAUUUAGAAA, the “pre-steady-state target cleavage rate” value amounted to 0.00264 ± 0.0021.

Regarding UCCUCUUACAGCUUGCAUAGUAUUUAGUUA, the “pre-steady-state target cleavage rate” value was 0.243 ± 0.061.

As to UCCUGGAACAGCUUGCAUAGUAAAUAGAAA, the “pre-steady-state target cleavage rate” value was determined as 0.00337 ± 0.0028.

As to UCCUCCUACAGCUUGCAUAGUAUUUAGGUA, the “pre-steady-state target cleavage rate” value came out at 0.00476 ± 0.0017. To UCCUGGUAGACCUUGCAUAGUAUUUAGUUA belongs 0.0182 ± 0.0065; to UCCUGGAUGUGCUUGCAUUGUAUUUAGUUA, 0.00484 ± 0.0027; to UCCUGGAACAGGUUGCAUACUAUUUAGUUA, 0.00367 ± 0.0017. To UCCUGGAUGUCGAACGAUAGUGAUUUAGUUA belongs less than 0.0001; to UCCUGGAACAGGUAGCAUAGUAUUUAGUUA, 0.00892 ± 0.0028; to UCCUGGAUCAGGUUGCAUAGUAAUUAGUUA, 0.012 ± 0.005. To UCCUGGAUGUCCUUACAUAGUAUUUAGUUA belongs 0.00492 ± 0.0036; to UCCUCCGUACAGCUUGCAUAGUAUUUAGUUA, 0.0578 ± 0.018; to UCCUGGUACUGCUUGCAAAGUAUUUAGUUA, 0.0752 ± 0.027. For UCCUCCAACAGCUUGCAUAGUAUUUAGUAA, the “pre-steady-state target cleavage rate” value is 0.00668 ± 0.0028. In the case of UCCUGGUACAGCUUGCAUAGUAUUUAGGUA, the “pre-steady-state target cleavage rate” value came to 0.00463 ± 0.0022. To UCCUCCUACAGCUUCCAUAGUAUAUAGUUA belongs 0.00246 ± 0.0022; to UCCUCCUACAGCUUGCAUAGUAUAAAGUAA, 0.0031 ± 0.0024; to UCCUGGAUGUCCCUUGCAUAGUAUUUAGUUA, 0.00608 ± 0.0026.

For the sequence UCCUCCUACAGGUAGCAUAGUAUUUAGUUA, the “pre-steady-state target cleavage rate” value was found to be 0.0265 ± 0.006. As for UCCUGGUUCAGGUUGCAUAGUAUUUAGUUA, the figure is 0.0166 ± 0.0047; as for UCCUGGAUCUGCUUGCAUAGUAUUUUGUUA, 0.0153 ± 0.0053. Turning to UCCUGGUACACCAUGCAUAGUAUUUAGUUA, the “pre-steady-state target cleavage rate” value was found to be 0.00335 ± 0.0031. As for UCCUGGUUCAGCAUGCAUAGUAUUUAGUUA, the “pre-steady-state target cleavage rate” value turned out to be 0.0347 ± 0.0092. To UCCUGCAACAGCUUGCAUAGAAUUUAGUUA belongs 0.00434 ± 0.0021. As for UCCUCCUACAGCUUGCAUAGUAUAUUAGUUA, the figure is 0.0567 ± 0.019.

With UCCUGGAUGAAGCUUGCAUAGUAUUUAGUUA, the “pre-steady-state target cleavage rate” value is 0.0366 ± 0.0082. To UCCUGGUACAGCUUCGAUAGUAUUUAGUUA belongs 0.00411 ± 0.0026; to UCCUCCUACAGCUUGCAUAGUAAAUACAAA, 0.00363 ± 0.003; to UCCUGGAUGAGCUUGCAUAGUAUUAAGAUA, 0.00505 ± 0.003.

Consider UCCUGCUACAGCUAGCAUAGUAUUUAGAAA, for which the “pre-steady-state target cleavage rate” value was determined as 0.00418 ± 0.0021. As for UCCUCCUACAGCUUGCAUACUAUUUAGUUA, the figure is 0.00904 ± 0.0032. To UCCUGGAUCAGCUAGCAUAGUAUUUAGUUA belongs 0.0313 ± 0.009; to UCCUGGAACAGCUUGCAUAGUAUGUUAGUUA, 0.00812 ± 0.0028; to UCCUGGAUGAGCUUGCAUAGUAUUUAGUCA, 0.00793 ± 0.0032. To UCCUGCUACAGCAUGCAUAGUAUAUAGUUA belongs 0.00599 ± 0.0029; to UCCUGGAUGAGCGUGCAUAGUAUUUAGUUA, 0.0239 ± 0.0062; to UCCUCCUACAGCUUGCAUUGUAUAUAGUUA, 0.00608 ± 0.0036. Consider UCCUCGUACAGCUUGCAUAGUAUAUAGUUA, for which the “pre-steady-state target cleavage rate” value was found to be 0.0103 ± 0.0042. As for UCCUGGAUGAGCUUGCAUAGUAUUUAGUGA, the figure is 0.00681 ± 0.0032.
